# A selection: hits, their analogues and other compounds. The true share with any hit is near 1.7%.
# TrxR1 inh = qHTS Assay for Inhibitors of Mammalian Selenoprotein Thioredoxin Reductase 1 (TrxR1): qHTS; recombinant rTrxR1, NADPH fluorescence consumption, selenite substrate; Thioredoxin reductase 1, cytoplasmic (Rattus norvegicus), O89049; 390,000 tested, 1% active; Potency, µM (titrated, usually from 114 µM), for inactives: top-dose activity change, negative = inhibition, hits mostly inhibitors; AID 588453, 2011; also: % is scaled to controls: 0 for no effect and ±100 for the full control effect; nearly all actives have a fitted effect of over 65% in size
#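 Rat TrxR1 (90 nM in the dispensed reagent) was pre-reduced with 400 uM NADPH for 5 min at room temperature, then incubated with compound for 15 min. After 400 uM selenite was added, NADPH fluorescence (Ex 340/Em 450 nm) was followed for 8 min.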
# 12-LOX inh = Primary qHTS assay for inhibitors of human arachidonate 12S-lipoxygenase (ALOX12): Round 2. purified 12hLO, xylenol orange hydroperoxide absorbance. AID 1671190, 2021. Polyunsaturated fatty acid lipoxygenase ALOX12 (Homo sapiens), P18054. Potency, µM (series often up to 108 µM), for the others: at the top dose activity change, negative = inhibition, most hits filed as inhibitors. 580,000 tested, 1.1% active; also: % is scaled to controls: 0 for no effect and ±100 for the full control effect
# Target sequence (P18054 whole entry, looked up): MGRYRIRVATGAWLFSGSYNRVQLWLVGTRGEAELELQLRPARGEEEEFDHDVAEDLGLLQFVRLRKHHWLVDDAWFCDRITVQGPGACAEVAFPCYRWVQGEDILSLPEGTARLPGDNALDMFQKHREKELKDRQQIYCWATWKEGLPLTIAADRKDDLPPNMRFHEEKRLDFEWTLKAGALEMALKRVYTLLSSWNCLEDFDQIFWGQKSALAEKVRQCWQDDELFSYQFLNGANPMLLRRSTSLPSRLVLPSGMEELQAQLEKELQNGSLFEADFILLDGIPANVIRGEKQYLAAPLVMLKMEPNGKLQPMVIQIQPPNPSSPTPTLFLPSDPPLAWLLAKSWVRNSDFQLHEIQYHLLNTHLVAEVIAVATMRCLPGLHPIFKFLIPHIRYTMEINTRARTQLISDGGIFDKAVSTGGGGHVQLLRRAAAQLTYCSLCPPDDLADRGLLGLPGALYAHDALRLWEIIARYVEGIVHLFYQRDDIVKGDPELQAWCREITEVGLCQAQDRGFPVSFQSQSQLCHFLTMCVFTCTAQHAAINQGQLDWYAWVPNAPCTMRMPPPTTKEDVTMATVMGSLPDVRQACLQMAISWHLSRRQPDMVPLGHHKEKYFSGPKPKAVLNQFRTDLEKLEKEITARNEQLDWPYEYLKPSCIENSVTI
#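 Purified human 12hLO (150 nM final) in 25 mM Hepes, 0.01% Triton X-100, pH 7.0 was preincubated 15 min at room temperature with compound. Then 40 uM arachidonic acid was added, 30 min. Hydroperoxide was read by Fe-XO absorbance ratio 573/405 nm.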
# mIDH1 inhibitor = qHTS for Inhibitors of mutant isocitrate dehydrogenase 1 (IDH1): qHTS; Isocitrate dehydrogenase [NADP] cytoplasmic (Homo sapiens), O75874; IDH1-R132H enzyme, NADPH consumption, diaphorase/resazurin fluorescence; Potency, µM (highest dose often 76.6 µM), for inactives: at the top dose activity change, negative = inhibition, usual class: inhibitors; 390,000 tested, 0.093% active; AID 602179, 2012; also: % is scaled to controls: 0 for no effect and ±100 for the full control effect; nearly all actives have a fitted effect of over 65% in size
#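 IDH1-R132H (0.5 ug/mL dispensed) in pH 7.5 Tris buffer was preincubated 30 min with compound, then given a substrate mix of 0.016 mM NADPH and 2 mM alpha-KG for 80 min at room temperature; remaining NADPH was read by diaphorase/resazurin fluorescence.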
# Anesthetic bind = qHTS Assay for Identification of Novel General Anesthetics | apoferritin/1-aminoanthracene competitive binding, fluorescence | Potency, µM (highest dose often 77.5 µM), inactives show at the top dose activity change, negative = displacement, actives largely listed as inhibitors | 350,000 tested, 0.074% active | AID 485281, 2010; also: % is scaled to controls: 0 for no effect and ±100 for the full control effect; nearly all actives have a fitted effect of over 20% in size
#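 Concentration-response curves derived by four-parameter Hill fitting of normalized fluorescence, where compounds displaced 1-AMA from 10 uM horse apoferritin following a brief 10 min room-temperature incubation; propofol titration acted as positive control.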
# TrxR1 substrate = qHTS Assay for Substrates of Mammalian Selenoprotein Thioredoxin Reductase 1 (TrxR1): qHTS; Thioredoxin reductase 1, cytoplasmic (Rattus norvegicus), O89049; purified TrxR1 substrate turnover, NADPH consumption readout; Potency, µM (highest dose often 114 µM), without a hit: at the top dose activity change, negative = substrate turnover; 390,000 tested, 0.01% active; also: % is scaled to controls: 0 for no effect and ±100 for the full control effect; nearly all actives have a fitted effect of over 50% in size
#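 Rat TrxR1, dispensed at 90 nM, was prereduced with 400 uM NADPH (final) for 5 min at ~22 deg C, then incubated with compound 15 min before 400 uM selenite. A first-read NADPH fluorescence drop versus no-compound background flagged substrates.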
# GRP78 ERSR act = qHTS for Inducers of the Endoplasmic Reticulum Stress Response (ERSR) in Human Glioma: qHTS; U87-MG GRP78 promoter luciferase reporter, 16 h; Potency, µM, without a hit: top-dose activation, most hits filed as activators; 420,000 tested, 0.02% active; AID 602332, 2012; also: series mostly up to about 76 µM; % of control where 0% means no effect; nearly all actives have a fitted effect of over 35% in size
#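 Stably transfected U87-MG human glioma cells carrying a GRP78-based luminescent sensor were seeded at 1000 cells/well, pin-dosed with compounds and incubated 16 h. Luciferase reagent was then added, and end-point luminescence was read after 10 min at room temperature.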
# * = called active by the depositor; i = inactive; ? = inconclusive; · = no result given; ! = not active in a repeat; [ ] = dose if it differs, or a comment. Calls follow the shape of the dose curve; as a rule, active = well fitted curve in the direction sought with a large enough effect; inconclusive = small, poorly fitted or top-dose-only effect, or another doubt; inactive = no such curve, though single readings can be large; an effect the other way counts as inactive or inconclusive. Potency is read from the fitted curve at half-maximal effect.
SMILES,TrxR1 inh,12-LOX inh,mIDH1 inhibitor,Anesthetic bind,TrxR1 substrate,GRP78 ERSR act
CCc1ccc(Nc2n[n+](-c3ccccc3)c(-c3ccc(OCc4ccccc4)cc3)s2)cc1,24%[57.1 µM],22µM*,17%,-15%,-7%[57.1 µM],-5%
COC[C@@H](N)C(=O)N1C[C@@H]2C[C@H]1C(=O)N2c1cc(-c2ccccc2)ccc1OC,·,60%,·,·,·,·
CCN1C(=NCCc2ccc(Br)cc2)N[C@@H](c2ccccc2)[C@H](C(=O)OC)[C@H]1C,11%[57.1 µM],45µM*,-4%,-19%,-5%,-4%
Cc1ccc(-n2ncc3c(=O)n(-c4ccc(F)c(Cl)c4)c(C)nc32)cc1,·,-1%,·,·,·,·
CC(C)C(=O)N1CCN(c2ccccc2NC(=S)NC(=O)c2cccs2)CC1,8%,?,0%,-15%,12%,-4%
CCCCn1nc(C(=O)N(C)Cc2ccccc2F)c2ccccc2c1=O,·,16%,·,·,·,·
COc1ccccc1/C=C/C(=O)NC(=S)NCC1CCCO1 (centres undefined),-2%[57.1 µM],40µM*,24%,-14%,6%[57.1 µM],1%
CS(=O)(=O)Nc1ccc(C2(C(=O)NCCN3CCCCC3)CCCCC2)cc1,·,35%,·,·,·,·
O=C(Nc1c(-c2ccc3c(c2)OCO3)[nH][nH]c1=O)c1ccccc1,·,28µM*,·,·,·,-2%
COc1ccccc1NC(=S)NN=C(C)c1ccccn1,11µM*,?,7%,·,-6%,1%
CCCNC(=S)Nc1ccc(Br)cc1,7%[57.1 µM],?,6%,-12%,-5%,4%
Cc1ccc(F)cc1CN1CCC2(CCCO2)CCC1=O (centres undefined),·,12%,·,·,·,·
O=C1NC2c3c(Cl)sc(Cl)c3C(=O)C2O1 (centres undefined),6.3µM*,40µM*,6%,·,-5%,-14%
COc1ccc(C(NC(=O)/C=C\c2ccco2)c2ccc(OC)c(OC)c2)cc1 (centres undefined),8.9µM*,32µM*,0%,?,-5%,-4%
C[C@@H](CC(=O)O)[C@@H](N)C(=O)O,·,20µM*!,·,17%,·,-3%
Cc1c(C#N)c(=O)c(-[n+]2ccccc2)c([S-])n1-c1ccc(Cl)cc1,50µM*,?,0%,-1%,3%,1%
O=C(Nc1cc(C(F)(F)F)ccc1N1CCOCC1)c1n[nH]c(=O)c2ccccc12,7%[57.1 µM],-19%,12µM*,-17%,9%[57.1 µM],-8%
CC(C)c1ccc(NC(=O)CN2CCCC2)cc1,·,37%,·,·,·,·
COc1ccc(-c2nc3cc(NC(=S)NC(=O)Cc4ccccc4)ccc3o2)cc1,21%[0.0914 µM],28µM*,2%,-9%,-8%,-1%
O=[N+]([O-])C(/C=C(\Cl)[N+](=O)[O-])=C1N(Cc2ccc(Cl)nc2)CCN1Cc1ccc(Cl)nc1,1.8µM*,-6%,13%,-16%,-10%,7%
COc1ccc(NC(=O)CCC(=O)c2cccs2)cc1Cl,26%,99%,0%,3%,7%,-2%
COCCC(=O)N1CCC(n2c(C)cnc2-c2ccncc2)CC1,·,25%,·,·,·,·
Cc1c(CC(=O)NCC(=O)N[C@H](Cc2ccccc2)C(=O)O)c(=O)oc2cc(O)ccc12,79µM*,0%,5%,817%,i,-3%
CN(C)c1ncc2nc(CCc3ccccc3)c(=O)n(Cc3ccc(F)cc3)c2n1,·,?,·,·,·,0%
COc1cc(C)c2c(c1OC)C(=O)CC2,-11%,-13%,10%,·,4%,-2%
O=C1C(Cl)=C(NCCc2ccccc2)C(=O)c2ccccc21,?,4µM*,25%,·,-34%[57.1 µM],-15%

# Screening results: PubChem, National Center for Advancing Translational Sciences (NCATS)
